High-throughput results (PubChem BioAssay)
A selection: hits, their analogues and other compounds. The true share with any hit is near 7%.
KAT2A inh: qHTS Assay for Inhibitors of GCN5L2. Histone acetyltransferase KAT2A (Homo sapiens), Q92830. GCN5L2 HAT assay, ThioGlo1 CoA-SH fluorescence. Potency, µM (series often up to 58.9 µM), actives largely listed as inhibitors. actives 0.21% (n = 390,000). AID 504327, 2011
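Fluorescence readout, Ex340nm/Em540nm: ThioGlo1 (50uM final) reacts with free CoA thiol released as 20nM GCN5L2 acetylates H3(1-25) peptide (75uM) using acetyl-CoA (70uM). Compound and enzyme sat 15 min beforehand; 20 min room-temperature reaction.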
JMJD2A Tudor: qHTS Assay for Inhibitors of JMJD2A-Tudor Domain; actives 4.4% (n = 390,000); AID 504339, 2011; Lysine-specific demethylase 4A (Homo sapiens), O75164; AlphaScreen JMJD2A-Tudor / H3K4me3 peptide binding; Potency, µM (highest dose often 114 µM), hits mostly inhibitors; further: nearly all actives have a fitted effect of over 50% in size
PI5P4K alpha inh: qHTS for Inhibitors of phosphatidylinositol 5-phosphate 4-kinase (PI5P4K) | max response, % | PI5P4Kalpha enzyme, ADP-Glo luminescence, 60 min; active compounds read low | Phosphatidylinositol 5-phosphate 4-kinase type-2 alpha (Homo sapiens), P48426 | AID 652105, 2013 | actives 1.2% (n = 330,000); active means max response of -50% or lower; inconclusive means between -30% and -50%; inactive means -30% or higher; further: value at the top dose of about 77 µM
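Quantitative HTS of the MLSMR library against PI5P4Kalpha with substrate. ATP added last at 5 microM final; room temperature, 60 minutes. Remaining ATP depleted, ADP converted and read as luminescence.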
BAZ2B block: qHTS Assay for Inhibitors of BAZ2B | Potency, µM (top dose mostly 114 µM), usual class: inhibitors | actives 4.4% (n = 360,000) | Bromodomain adjacent to zinc finger domain protein 2B (Homo sapiens), Q9UIF8 | AlphaScreen BAZ2B-H3K14Ac peptide displacement; further: nearly all actives have a fitted effect of over 60% in size
Target sequence (Q9UIF8 whole entry, looked up, the tested form may be a part): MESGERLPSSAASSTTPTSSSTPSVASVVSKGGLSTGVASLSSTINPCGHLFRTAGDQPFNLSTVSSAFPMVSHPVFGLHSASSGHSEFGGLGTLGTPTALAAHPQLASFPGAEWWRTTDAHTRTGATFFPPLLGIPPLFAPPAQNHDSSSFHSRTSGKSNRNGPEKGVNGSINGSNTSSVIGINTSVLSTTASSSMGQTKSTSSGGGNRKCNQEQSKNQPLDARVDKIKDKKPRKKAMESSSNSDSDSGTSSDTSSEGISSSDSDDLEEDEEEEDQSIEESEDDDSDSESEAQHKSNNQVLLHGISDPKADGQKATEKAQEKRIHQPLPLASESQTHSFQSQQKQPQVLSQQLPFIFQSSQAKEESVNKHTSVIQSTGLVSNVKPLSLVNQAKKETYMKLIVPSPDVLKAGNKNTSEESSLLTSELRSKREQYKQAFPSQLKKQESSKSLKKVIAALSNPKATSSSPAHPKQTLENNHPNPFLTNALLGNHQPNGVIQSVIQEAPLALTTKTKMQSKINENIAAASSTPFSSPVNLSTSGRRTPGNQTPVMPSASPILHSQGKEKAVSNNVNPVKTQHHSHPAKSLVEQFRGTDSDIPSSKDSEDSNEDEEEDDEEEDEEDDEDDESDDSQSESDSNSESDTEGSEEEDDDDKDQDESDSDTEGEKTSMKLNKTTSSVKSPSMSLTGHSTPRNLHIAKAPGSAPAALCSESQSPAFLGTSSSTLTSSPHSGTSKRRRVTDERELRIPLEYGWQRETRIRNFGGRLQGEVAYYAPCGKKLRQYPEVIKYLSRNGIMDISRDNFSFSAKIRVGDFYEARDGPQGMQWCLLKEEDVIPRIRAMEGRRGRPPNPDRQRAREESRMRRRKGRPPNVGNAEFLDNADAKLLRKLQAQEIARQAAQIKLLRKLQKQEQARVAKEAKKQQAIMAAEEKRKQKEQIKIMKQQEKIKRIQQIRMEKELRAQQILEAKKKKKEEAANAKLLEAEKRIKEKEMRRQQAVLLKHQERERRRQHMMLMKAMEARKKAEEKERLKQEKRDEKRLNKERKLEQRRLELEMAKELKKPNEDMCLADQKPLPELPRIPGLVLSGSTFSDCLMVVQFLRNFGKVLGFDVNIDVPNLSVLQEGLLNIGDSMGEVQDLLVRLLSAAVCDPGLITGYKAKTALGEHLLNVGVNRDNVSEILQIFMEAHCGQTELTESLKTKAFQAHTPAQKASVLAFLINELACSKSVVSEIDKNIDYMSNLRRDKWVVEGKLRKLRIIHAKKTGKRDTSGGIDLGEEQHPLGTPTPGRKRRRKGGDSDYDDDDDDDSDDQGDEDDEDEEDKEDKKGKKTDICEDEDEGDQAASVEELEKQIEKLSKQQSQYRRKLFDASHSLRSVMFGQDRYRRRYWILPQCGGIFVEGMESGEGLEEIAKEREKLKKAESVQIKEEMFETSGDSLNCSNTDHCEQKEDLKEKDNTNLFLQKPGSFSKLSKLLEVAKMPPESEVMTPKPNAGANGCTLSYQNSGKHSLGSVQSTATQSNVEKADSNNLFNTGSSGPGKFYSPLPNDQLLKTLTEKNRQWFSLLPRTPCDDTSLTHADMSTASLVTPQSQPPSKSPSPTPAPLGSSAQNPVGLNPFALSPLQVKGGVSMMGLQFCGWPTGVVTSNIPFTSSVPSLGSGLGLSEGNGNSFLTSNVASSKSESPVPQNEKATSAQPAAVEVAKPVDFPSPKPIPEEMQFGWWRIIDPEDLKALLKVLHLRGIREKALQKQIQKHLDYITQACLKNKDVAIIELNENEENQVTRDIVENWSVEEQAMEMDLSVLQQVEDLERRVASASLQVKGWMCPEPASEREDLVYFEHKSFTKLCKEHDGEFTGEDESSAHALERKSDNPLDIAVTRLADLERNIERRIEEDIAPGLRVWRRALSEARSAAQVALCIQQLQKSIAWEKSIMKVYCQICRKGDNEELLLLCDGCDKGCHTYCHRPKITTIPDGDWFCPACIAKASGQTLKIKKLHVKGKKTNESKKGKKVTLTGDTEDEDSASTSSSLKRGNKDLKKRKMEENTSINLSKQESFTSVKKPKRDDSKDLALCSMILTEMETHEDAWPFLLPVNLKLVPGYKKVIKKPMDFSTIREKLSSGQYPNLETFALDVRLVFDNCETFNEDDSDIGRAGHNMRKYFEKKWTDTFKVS
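BAZ2B 50 nM plus b-H3(5-23)K14Ac 50 nM, PBS pH 7.4/0.01% Tween-20, 30 min RT; compound added (max 110 uM), 30 min RT; streptavidin donor/Ni-chelate acceptor beads 10 ug/mL final, 20 min dark; AlphaScreen read.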
PLK1 PBD block: qHTS for Inhibitors of PLK1-PDB (polo-like kinase 1 - polo-box domain): Primary Screen; Serine/threonine-protein kinase PLK1 (Homo sapiens), P53350; Plk1 PBD binding of FITC phosphopeptide, fluorescence polarization; Potency, µM, most hits filed as inhibitors; actives 2.8% (n = 360,000); AID 720504, 2013; further: series mostly up to about 57 µM; nearly all actives have a fitted effect of over 65% in size
HP1b chromo inh: HTS for Inhibitors of HP1-beta Chromodomain Interactions with Methylated Histone Tails; AlphaScreen HP1-beta / biotin-H3K9me3 peptide binding; Potency, µM (series often up to 114 µM), hits mostly inhibitors; actives 0.56% (n = 390,000); further: nearly all actives have a fitted effect of over 70% in size
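AlphaScreen: HP1-beta (50 nM) preformed 30 min with biotin-H3(1-18)K9me3 peptide (50 nM) in PBS pH 7.4, 0.01% Tween-20. Compound added for 30 min at RT, then streptavidin donor/nickel chelate acceptor beads (10 ug/mL) for 30 min.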
A number is an active result; i = inactive; ? = inconclusive; nt = not tested or not shown; ! = a repeat was not active; [ ] = dose if it differs, or a comment. Unless noted, the call rests on the fitted dose curve; in most records, active means well fitted curve in the direction sought with a large enough effect; inconclusive means small, poorly fitted or top-dose-only effect, or another doubt; inactive means no such curve, though single readings can be large; an effect the other way counts as inactive or inconclusive.

SMILES | KAT2A inh | JMJD2A Tudor | PI5P4K alpha inh | BAZ2B block | PLK1 PBD block | HP1b chromo inh
CN1CCN(Cc2c(O)ccc3cc(Br)ccc23)CC1 | i | ? | i | nt | 24µM | i
Cc1ccc(C(=O)OCC(=O)NCc2ccco2)cc1 | i | i | i | ? | i | i
COc1cc(/C=C(\C#N)C(=O)c2c[nH]c3ccccc23)cc(OC)c1O | i | 50µM | -75 | nt | i | ?
COc1ccc(OCc2ccc(-c3nc(C#N)c(NCc4cccnc4)o3)o2)cc1 | i | 32µM | nt | 18µM | nt | i
O=c1c(-c2ccccc2)coc2cc(O)cc(O)c12 | 28µM | nt | nt | nt | nt | nt
COc1ccc(S(=O)(=O)N2CCC(C(=O)Nc3cc(C(F)(F)F)ccc3Cl)CC2)cc1 | i | i | nt | i | nt | i
O/N=C1/CCCCC1c1ccccn1 (centres undefined) | i | 31.6µM | i | 50.1µM | i | i
COCCNC(=O)C1CCC(Cn2c(=S)[nH]c3ccccc3c2=O)CC1 (centres undefined) | i | 79.4µM | i | i | i | i
Cc1ccc(Nc2cc(Cl)nc(N)n2)c([N+](=O)[O-])c1 | nt | i | i | nt | i | i
CC(C)(C)c1ccc(-c2nc(SCC(=O)Nc3ccccc3F)n3[nH]c(=O)cc3n2)cc1 | ? | i | nt | i | nt | i
Cc1ccc(-c2csc3nc(-c4ccncc4)[nH]c(=O)c23)cc1 | i | i[11.4 µM] | i | i | 16.8µM | i
Cn1ccc2cc(-c3csc(N4CCC(C(N)=O)CC4)n3)ccc21 | i | i | nt | 50.1µM | nt | i
COCCCNC(=S)N1CCN(S(=O)(=O)c2ccc(OC)cc2)CC1 | i | i[11.4 µM] | i | i | 21µM | ?
Cc1cccc(-n2c(Cc3ccccc3)n[nH]c2=S)c1 | i | 31.6µM | i | i | i | i
CCN1CCC(O)(/C=C/c2ccc(C(C)C)cc2)C(C(=O)/C=C/c2ccc(C(C)C)cc2)C1 (centres undefined) | nt | 31.6µM | i | nt | i | ?
CCOc1ccc(N2C(=O)CC(N(Cc3ccco3)C(=O)CC)C2=O)cc1 (centres undefined) | i | i | i | i | 27µM | i
CN(C)c1ccc(N=Nc2ccccc2Br)cc1 | i | 10µM | i | 4.5µM | i | 5µM
Clc1cccc(OCCN2CCN(CCOc3cccc(Cl)c3)CC2)c1 | i | ? | i | ? | i | i
CCCOC(=O)CSC1=C(C#N)C(c2ccccc2OCC)C(C#N)C(=O)N1 (centres undefined) | ? | i | i | 50.1µM | i | ?
O=C(NCC1CCCO1)C(Cc1ccccc1)N1C(=O)C2C3C=CC(C4CC34)C2C1=O (centres undefined) | i | i[11.4 µM] | i | i | 11µM | i
O=[N+]([O-])c1nn(-c2ccc3c(c2)OCCO3)n(O)c1=NCc1ccc(F)cc1 | i | 35µM | i | 35µM | i | ?
Cc1ccc(NC(=O)Cn2c(=O)n(CCc3ccccc3)c(=O)c3sc4ccccc4c32)cc1C | i | i | nt | i | nt | i
S=C(NC1CCCCC1)N1CCn2cccc2C1c1ccncc1 (centres undefined) | i | i | i | 50µM | i | i
O=c1cc(CN2CCN(c3ccccc3)CC2)nc2scc(-c3ccccc3)n12 | i | i | ? | ? | i | i
Cc1nc(Nc2ccc(Cl)cc2)c2oc3ccccc3c2n1 | i | ? | i | i | 26.7µM | i
SMILES | KAT2A inh | JMJD2A Tudor | PI5P4K alpha inh | BAZ2B block | PLK1 PBD block | HP1b chromo inh
CCOC(=O)c1nc2sc(C)c(C)c2c(=O)[nH]1 | i | ? | nt | i | i | i
COc1cccc(NC2=C(NCCO)C(=O)c3ccccc3C2=O)c1 | i | 50µM | i | 35µM | i | ?
CC(C)(C)C(=O)O/N=C1/C(=O)N(c2ccccc2)c2ccccc21 | i | ? | i | i | i | i
CC(=O)c1cccc(S(=O)(=O)NC2CCSc3ccccc32)c1 (centres undefined) | i | ? | i | i | 26.7µM | i
COc1ccc(NS(=O)(=O)c2ccc(O)c(NC(=O)c3cc4c(C)nn(-c5ccc(F)cc5)c4s3)c2)cc1 | ? | ? | i | i | 75µM | i
COc1ccc(NC(=O)C2=C(C)Nc3ncnn3C2c2ccc(O)cc2)cc1 (centres undefined) | i | i | nt | i | nt | i
Cc1ccccc1NC(=O)CSc1n[nH]c(-c2ccco2)n1 | i | i | i | i | i | i
Cc1cc(N2C(=O)C(O)=C(C(=O)c3cc4ccccc4o3)C2c2ccc([N+](=O)[O-])cc2)no1 (centres undefined) | ? | i | ? | ? | 38µM | i
S=c1oc(-c2ccncc2)nn1CCc1ccncc1 | i | i | i | 56µM | i | i
C=C(C)C1CCC2(C(=O)O)CCC3(C)C(CCC4C5(C)C(C=O)C(O)C(C)(C)C5CCC43C)C12 (centres undefined) | i | i | -54.3 | i | ? | i
COc1cc(F)c(S(=O)(=O)N2CCN(S(=O)(=O)c3cccs3)CC2)c(F)c1 | nt | i | nt | nt | nt | nt
C#CCOCCOCCOCCNc1nc(N2CCN(C(=O)C([C@@H](C)CC)n3cc(C(N)COC(=O)C(F)(F)F)nn3)CC2)nc(N2CCN(C(=O)C([C@@H](C)CC)n3cc(C(N)CC(C)C)nn3)CC2)n1 (some centres undefined) | nt | 79µM | i | nt | i | i
CC(C)(C(=O)Nc1nccs1)c1ccccc1 | i | i | i | i | i | i
O=C(NCC(c1ccc2c(c1)OCO2)N1CCN(c2ccccc2)CC1)c1ccccc1F (centres undefined) | i | i | nt | i | nt | i
C#CCOc1c(Br)cc(/C=C2/C(=O)ON=C2C)cc1OCC | i | i | i | ? | 4.2µM | i
S=C1CSc2ccccc2N1 | ? | i | i | i | i | i
Cc1c(Cl)cccc1NC(=S)N(Cc1cccs1)C1CCCC1 | i | i | i | i | i | i
Cc1ccc(NC(=O)CN2CCCC2)cc1 | i | i | i | i | i | i
COc1ccc(N2CCN(C(=O)C3CCN(S(=O)(=O)c4cccc5nonc45)CC3)CC2)cc1 | i | i | nt | 79µM | nt | i
CNC(=O)CSc1nc2sccc2c(=O)n1-c1ccccc1 | i | i | ? | i | i | i
COc1ccc(S(=O)(=O)N2CCC(N3CCN(Cc4ccccc4)CC3)CC2)cc1 | i | 5.6µM | i | 25µM | i | ?
COc1cnc(-c2ccccn2)nc1Oc1ccccc1 | i | 89µM | i | 25µM | i | i
Cn1c(=O)c(-c2cccc(Cl)c2)c(O)c2ccccc21 | nt | i | i | nt | i | i
CCn1nc(C)c(CNC(=O)CC2C(=O)NCCN2CC(C)C)c1C (centres undefined) | i | i | i | i | i | i
